Data: PubChem BioAssay (NCI)
The panel holds about 83,000 compounds, 20% with a hit somewhere; the sample as a whole holds those more often.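 Note: values are percent growth. 100 is the growth of untreated cells, values between 100 and 0 indicate rising inhibition; between -100 and 0 indicates cell death.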 Values without a mark were called inactive. Activity calls are given as the source filed them. Rule for the calls: active = growth percent below 10; inactive = the rest.

Tests used:
Test in all cases: NCI-60 one-dose screen, 48 h (100 = growth as untreated, 0 = no growth, -100 = all killed)
Details in all cases: 10 µM
[1] = test system: HCT-15 colon
[2] = test system: HT29 colon
[3] = test system: SNB-75 CNS
[4] = test system: SNB-19 CNS
[5] = test system: U251 CNS
[6] = test system: PC-3 prostate
[7] = test system: SK-MEL-5 melanoma
[8] = test system: UACC-62 melanoma
[9] = test system: LOX IMVI melanoma
[10] = test system: SK-MEL-28 melanoma

O=C(/C=C/Nc1ccc(F)cc1F)c1ccc2c(c1)Nc1ccccc1S2
growth [1]: 33.1% | growth [2]: 70.8% | growth [3]: 124% | growth [4]: 63.9% | growth [5]: 73% | growth [6]: 74.8% | growth [7]: 76.1% | growth [8]: 48.8% | growth [9]: 65.9% | growth [10]: 79.2%

CNC(=O)c1cc(-c2ccc(NC(=O)Nc3ccc(C)cc3)cc2)nc2cccnc12
growth [1]: 93.6% | growth [2]: 99.2% | growth [3]: 107% | growth [4]: 91.7% | growth [5]: 101% | growth [6]: 87.1% | growth [7]: 95.4% | growth [8]: 83.8% | growth [9]: 101% | growth [10]: 118%

Cc1ccc(/C(CSc2nnc(-c3c[nH]c4ccccc34)n2-c2ccccc2)=N/O)cc1
growth [1]: -62.4% (active) | growth [2]: 6.35% (active) | growth [3]: -44.2% (active) | growth [4]: -18.5% (active) | growth [5]: 10.4% | growth [6]: -46.5% (active) | growth [7]: 34.1% | growth [8]: -52.6% (active) | growth [9]: -88.2% (active) | growth [10]: 62.5%

Cc1ccc(C(=O)NNC(=O)CSc2nc3ccccc3c(=O)[nH]2)cc1
growth [1]: 103% | growth [2]: 111% | growth [3]: 83.1% | growth [4]: 92.8% | growth [5]: 104% | growth [6]: 90.4% | growth [7]: 98.7% | growth [8]: 89.4% | growth [9]: 96.3% | growth [10]: 104%

CN(CCF)c1ccc(/C=C/C(=O)c2ccc(N)cc2O)cc1
growth [1]: 49.8% | growth [2]: 42.8% | growth [3]: 102% | growth [4]: 84.1% | growth [5]: 70.3% | growth [6]: 86.5% | growth [7]: 68.1% | growth [8]: 90.1% | growth [9]: 78.9% | growth [10]: 101%

O=C(NCCCCC(c1ccc(F)cc1)c1ccc(F)cc1)NCCCc1cccnc1
growth [1]: 14% | growth [2]: 14.4% | growth [3]: 53% | growth [4]: 24.5% | growth [5]: 26.4% | growth [6]: 11.5% | growth [7]: -90.5% (active) | growth [8]: 41.6% | growth [9]: 42.5% | growth [10]: 20.8%

CC1(C)CC[C@]2(C(=O)N3CCOCC3)CC[C@]3(C)C(=CC[C@@H]4[C@@]5(C)CC[C@H](NCO)C(C)(C)[C@@H]5CC[C@]43C)[C@H]2C1
growth [1]: -83% (active) | growth [2]: -60.8% (active) | growth [3]: -93.2% (active) | growth [4]: -95.8% (active) | growth [5]: -88.7% (active) | growth [6]: -61.6% (active) | growth [7]: -97.6% (active) | growth [8]: -93.9% (active) | growth [9]: -83.8% (active) | growth [10]: -98.9% (active)

O=C1CCC(N2Cc3cc(NC(=O)COc4ccccc4)ccc3C2=O)C(=O)N1 (stereo not given)
growth [1]: 25.4% | growth [2]: 79.5% | growth [3]: 46.4% | growth [4]: 66.7% | growth [5]: 86.8% | growth [6]: 37.7% | growth [7]: 74.2% | growth [8]: 84.4% | growth [9]: 108% | growth [10]: 95.9%

CC(C)(C)c1ccc(NCc2cn(-c3ccc(C(=O)O)cc3)nc2-c2ccc(C#N)cc2)cc1
growth [1]: -54.6% (active) | growth [2]: 3.73% (active) | growth [3]: 59.1% | growth [4]: 24.6% | growth [5]: 22.8% | growth [6]: 20.6% | growth [7]: 7.94% (active) | growth [8]: 8.63% (active) | growth [9]: 23.5% | growth [10]: 28.1%

CC[C@]12C=CCN3CC[C@@]4(c5cc(C#CCNc6ccc(C)c(Nc7nccc(-c8cccnc8)n7)c6)c(OC)cc5N(C)[C@H]4[C@@](O)(C(=O)OC)[C@@H]1OC(C)=O)C32 (stereo not given in full)
growth [1]: 25.9% | growth [2]: 25.8% | growth [3]: 77.7% | growth [4]: 48.1% | growth [5]: 40.8% | growth [6]: 37.5% | growth [7]: 32.1% | growth [8]: 69.4% | growth [9]: 38.6% | growth [10]: 37.5%

CCN1CCN(c2ccc(NC(=O)Nc3ccc(-c4cc(C(=O)NC(C)C)c5ncccc5n4)cc3)cc2C(F)(F)F)CC1
growth [1]: -93.5% (active) | growth [2]: -82.3% (active) | growth [3]: -94.3% (active) | growth [4]: -81.7% (active) | growth [5]: -89.5% (active) | growth [6]: -55.3% (active) | growth [7]: -100% (active) | growth [8]: -93.3% (active) | growth [9]: -100% (active) | growth [10]: -98.9% (active)

CCCn1c(O)c(N=Nc2nc(-c3cc4ccccc4oc3=O)cs2)c2cc(Br)ccc21
growth [1]: 90.4% | growth [2]: 110% | growth [3]: 94.7% | growth [4]: 90.3% | growth [5]: 86% | growth [6]: 96.3% | growth [7]: 95.5% | growth [8]: 94.4% | growth [9]: 83.6% | growth [10]: 101%

COc1ccc(CN2[C@H](C(=O)NCc3ccc(C(=O)NO)cc3)Cc3c([nH]c4ccccc34)[C@H]2C2CC2)cc1
growth [1]: 44.4% | growth [2]: 39.7% | growth [3]: 74.5% | growth [4]: 63.4% | growth [5]: 47.9% | growth [6]: 54.6% | growth [7]: 67.3% | growth [8]: 20.9% | growth [9]: 35.1% | growth [10]: 43.7%

COc1ccc2[nH]c(=O)c(CSc3nccc(-c4ccc(Cl)cc4)n3)cc2c1
growth [1]: 36.3% | growth [2]: 33.9% | growth [3]: -11.5% (active) | growth [4]: 40.5% | growth [5]: 13% | growth [6]: 29.3% | growth [7]: 44.8% | growth [8]: 37.9% | growth [9]: 27.9% | growth [10]: 45.3%

CN1C/C(=C\c2ccc(O)cc2O)c2[o+]c3cc(O)ccc3cc2C1
growth [1]: 21.9% | growth [2]: 44.4% | growth [3]: 60.5% | growth [4]: 42.1% | growth [5]: 14% | growth [6]: 65.8% | growth [7]: 57.9% | growth [8]: 47.5% | growth [9]: -66.7% (active) | growth [10]: 17.3%

O=C1NC(=NC2CCCCCC2)N/C1=C\c1ccc2ncoc2c1
growth [1]: 13% | growth [2]: 56.1% | growth [3]: 14.7% | growth [4]: 29.7% | growth [5]: 32.7% | growth [6]: 53.8% | growth [7]: 21.1% | growth [8]: 19.3% | growth [9]: 22.2% | growth [10]: 27.5%

CC(=O)Nc1ccc(-c2cn(-c3cccc(C(=O)Nc4ccc(Cl)c(C(F)(F)F)c4)c3)nn2)cn1
growth [1]: -57.8% (active) | growth [2]: -50.3% (active) | growth [3]: 88% | growth [4]: -35.3% (active) | growth [5]: -59.5% (active) | growth [6]: 1.58% (active) | growth [7]: 38.5% | growth [8]: -62.4% (active) | growth [9]: -90.8% (active) | growth [10]: -80.6% (active)

COc1ccccc1[C@H]1C(C(=O)c2ccc(Cl)cc2)C2(N[C@@H]1c1ccccc1)C(=O)Nc1ccccc12 (stereo not given in full)
growth [1]: -18.7% (active) | growth [2]: -53.1% (active) | growth [3]: 55.6% | growth [4]: 13.7% | growth [5]: -31% (active) | growth [6]: 5.37% (active) | growth [7]: -87.2% (active) | growth [8]: -74.9% (active) | growth [9]: -97.3% (active) | growth [10]: -36.6% (active)

N#Cc1c(-c2ccc(F)cc2)nc(SCc2ccc([N+](=O)[O-])cc2)nc1N1CCOCC1
growth [1]: 72.8% | growth [2]: 86.6% | growth [3]: 7.62% (active) | growth [4]: 46% | growth [5]: 55.3% | growth [6]: 59.1% | growth [7]: 61.9% | growth [8]: 62.7% | growth [9]: 84.7% | growth [10]: 82.1%

CCOC(=O)C1NN(c2ccc(S(N)(=O)=O)cc2)c2nc3nc(-c4cccs4)cc(-c4cccs4)c3c(=O)n21 (stereo not given)
growth [1]: 88.5% | growth [2]: 73.9% | growth [3]: 66.8% | growth [4]: 96.4% | growth [5]: 84.5% | growth [6]: 80% | growth [7]: 75.5% | growth [8]: 74.8% | growth [9]: 80.7% | growth [10]: 73.1%

O=c1[nH]c2ccccc2cc1CSc1ccc(Nc2nccc(-c3ccc4ccccc4c3)n2)cc1
growth [1]: 30.6% | growth [2]: 49.9% | growth [3]: 111% | growth [4]: 71.2% | growth [5]: 20% | growth [6]: 1.09% (active) | growth [7]: 77% | growth [8]: 95.7% | growth [9]: 3.77% (active) | growth [10]: 65.7%

COc1cc(/C=C/C(=O)c2ccc(NC(=O)CSc3nnc(-c4c[nH]c5ccccc45)n3-c3ccccc3)cc2)cc(OC)c1OC
growth [1]: 23.5% | growth [2]: 51% | growth [3]: 94.9% | growth [4]: 68.9% | growth [5]: 18.7% | growth [6]: 65.6% | growth [7]: 90.2% | growth [8]: 59.1% | growth [9]: 4.61% (active) | growth [10]: 104%

O=C(Nc1ccc(OCc2ccccc2)cc1)Nc1ccc(Cl)c(C(F)(F)F)c1
growth [1]: 9.69% (active) | growth [2]: 6.91% (active) | growth [3]: -20.2% (active) | growth [4]: 8.37% (active) | growth [5]: -10.2% (active) | growth [6]: -0.967% (active) | growth [7]: -96.6% (active) | growth [8]: 14.1% | growth [9]: -25.1% (active) | growth [10]: 14.3%

COc1ccc(NC(=O)CSc2nnc(-c3ccc4nc(-c5ccc(Cl)cc5)[nH]c4c3)o2)cc1
growth [1]: 29.9% | growth [2]: 34.6% | growth [3]: 112% | growth [4]: 33.7% | growth [5]: -15.3% (active) | growth [6]: 51.9% | growth [7]: 16.1% | growth [8]: 7.61% (active) | growth [9]: 16.6% | growth [10]: 10.1%

O=C(c1ccc(Cl)cc1)C1[C@H](c2ccc(Br)cc2)[C@@H](c2ccccc2)NC12C(=O)Nc1ccccc12 (stereo not given in full)
growth [1]: -2.63% (active) | growth [2]: -52.2% (active) | growth [3]: 15% | growth [4]: 15.9% | growth [5]: -6.22% (active) | growth [6]: 5.16% (active) | growth [7]: -23.2% (active) | growth [8]: -60.6% (active) | growth [9]: -100% (active) | growth [10]: -32.7% (active)

COc1cnc2c(c1)C(=O)c1c-2n(CCCNCCO)c(=O)c2cc(OC)c(OC)cc12
growth [1]: 32.3% | growth [2]: 12.1% | growth [3]: 59.6% | growth [4]: 18.7% | growth [5]: 20.8% | growth [6]: 43.2% | growth [7]: 12% | growth [8]: -2.88% (active) | growth [9]: -78% (active) | growth [10]: 70.2%
